Assay results from PubChem BioAssay (Tox21).
Results filed as inconclusive are left out. A number with no mark means an inactive call. The source made the active and inactive calls. Calls come from the whole dose curve; as a rule, active = well fitted activation curve with a large enough effect; inconclusive = small, poorly fitted or top-dose-only effect; inactive = flat fitted curve, though single readings scatter.

experiment: qHTS assay to identify small molecule phospholipidosis (PLD) inducers (AID 1259344); conditions: HepG2 phospholipidosis, LipidTOX Red imaging, 24 h; series mostly up to 38.3 µM
From the text: National Center for Advancing Translational Sciences [NCATS]
Drug-induced Phospholipidosis (PLD) caused by cationic amphiphilic drugs is characterized by the appearance of unicentric or multicentric-lamellar bodies when viewed under electron microscope. Electron microscopy is the gold standard method for PLD detection, however, this method is time-consuming and labor intensive, making it unsuitable for evaluating a large set of compounds. A cell-based phospholipidosis assay has been developed using the LipidTox reagent in HepG2 cells and miniaturized into a 1536-well plate format. Drug induced phospholipid accumulation is stained with the LipidTox dyes in red color which then is determined using an automated high content screening system.
HepG2 cells are dispensed at 900 cells/3 uL/well into Collagen I-coated 1536-well black-wall/clear-bottom assay plates (Greiner Bio-One, Monroe, NC) using the Multidrop Combi 8 channel dispenser (Thermo Fisher, Waltham, MA, USA). The assay plates are incubated at 37 C for 4 hours to allow the cell attachment. 3 uL of 1:500 LipidTOX Red dye is added using the dispenser, and then 23 nL compounds are added via a Wako Pintool station (Wako Automation, San Diego, CA). Amiodarone, a known PLD inducer, was used as a positive control and DMSO was used as a negative control. The assay plates were then incubated at 37 C for 24 hours.
For fixations, 4 uL of 8% paraformaldehyde fixative solution containing 10 ug/mL Hoechst 33342 in Dulbecco's phosphate-buffered saline (DPBS) is added using a Kalypsys washer/dispenser (Kalypsys, San Diego, CA, USA). After incubation at room temperature for 30 min, the assay plates are washed once with DPBS using a Kalypsys washer/dispenser. The assay plates are then sealed and stored at 4 C before imaging. The fluorescence intensities (595 nm excitation, 615 nm emission for LipidTOX; 352 nm excitation, 461 nm emission for Hoechst 33342) are measured using an ImageXpress Micro Widefield High Content Screening System (Molecular Devices, Sunnyvale, CA, USA) with a 20x Plan Fluor objective. Images are acquired for one site in each well and analyzed with the MetaXpress software (Molecular Devices) using the Transfluor module. Several algorithmic outputs, such as pit count per well, pit count per cell, pit integrated intensity per well, and pit integrated intensity per cell, are used for quantitative image analysis for PLD.
% is set by controls: 0 for no effect and ±100 for the full control effect.

With `CN1C(=O)CC(C)(c2ccccc2)C1=O` (stereo not given) as the compound, how does the outcome read?
The outcome was “inactive”.

For `O=C(O)C(Cc1cc(I)c(O)c(I)c1)c1ccccc1` (stereo not given), which outcome is on record?
Its outcome is “inactive”.

Which outcome does the source give for `CC(CCc1ccc2c(c1)OCO2)NN` (stereo not given) here?
Its outcome is “inactive”.

For `N#C[C@@H]1C[C@@H]2C[C@@H]2N1C(=O)[C@@H](N)C12CC3CC(CC(O)(C3)C1)C2`, which PLD induction is on record?
The PLD induction was -3.21% [at 7.66 µM].

Which PLD induction does the source give for `Cc1cc2nc3ccc(=[N+](C)C)cc-3sc2cc1N` here?
The PLD induction was -3.22% [at 0.306 µM].

Which outcome does the source give for `CCCCCC=CCC=CCCCCCCCC(=O)OCC` here?
Its outcome is “inactive”.

For `CC(C)(C)C(=O)C(Oc1ccc(Cl)cc1)n1ccnc1` (stereo not given), which outcome is on record?
Its outcome is “inactive”.

Which outcome does the source give for `CCC(C(=O)OCCOCCN(CC)CC)c1ccccc1` (stereo not given) here?
The outcome was “inactive”.

With `COC(=O)Nc1nc2ccc(C(=O)c3cccs3)cc2[nH]1` as the compound, how does the outcome read?
The outcome was “inactive”.

With `CC(C)(C)CC(C)(C)c1ccc(OCCO)cc1` as the compound, how does the outcome read?
Its outcome is “inactive”.

Which outcome does the source give for `Cc1ccc(/C=N/n2c(-c3ccccc3)csc2=S)cc1` here?
Its outcome is “inactive”.

For `CCN(CC)CCNC(=O)c1ccc(NC(C)=O)cc1`, which outcome is on record?
Its outcome is “inactive”.

With `Nc1nccs1` as the compound, how does the outcome read?
Its outcome is “inactive”.

With `O=C(CCC1CCN(Cc2ccccc2)CC1)c1ccc2c(c1)NCCCC2` as the compound, how does the outcome read?
Its outcome is “inactive”.

With `O=C(N/N=C/c1ccc([N+](=O)[O-])o1)c1ccc(O)cc1` as the compound, how does the outcome read?
Its outcome is “inactive”.

Which outcome does the source give for `C[N+]1(C)CCC(=C(c2ccccc2)c2ccccc2)CC1` here?
Its outcome is “inactive”.

Which outcome does the source give for `O=C(O)Cc1ccc(-c2ccccc2)cc1` here?
Its outcome is “inactive”.

For `CCc1c2c(nc3ccc(OC(=O)N4CCC(N5CCCCC5)CC4)cc13)-c1cc3c(c(=O)n1C2)COC(=O)[C@]3(O)CC`, which outcome is on record?
Its outcome is “inactive”.

Which outcome does the source give for `CCCCN(CCCC)CCCOC(=O)c1ccc(N)cc1` here?
The outcome was “inactive”.

With `CC1CC(O)CC(C)(C)C1` (stereo not given) as the compound, how does the outcome read?
Its outcome is “inactive”.

With `CO/N=C1\CN(c2nc3c(cc2F)c(=O)c(C(=O)O)cn3C2CC2)CC1CN` (stereo not given) as the compound, how does the outcome read?
Its outcome is “inactive”.

Which outcome does the source give for `CCC(C(=O)OCCN(CC)CC)c1ccccc1` (stereo not given) here?
Its outcome is “inactive”.

Which outcome does the source give for `CN1CCCN=C1/C=C/c1cccs1` here?
Its outcome is “inactive”.

With `CN1CCN(CCCN2c3ccccc3Sc3ccc(S(=O)(=O)N(C)C)cc32)CC1` as the compound, how does the outcome read?
The outcome was “inactive”.

With `O=C(Nc1ccc([N+](=O)[O-])cc1)Nc1ccc([N+](=O)[O-])cc1` as the compound, how does the outcome read?
The outcome was “inactive”.

For `Cc1cc(OI)c(C(C)C)cc1-c1cc(C(C)C)c(OI)cc1C`, which outcome is on record?
Its outcome is “inactive”.

For `O=C(NCCCN1CCOCC1)c1ccc(Cl)cc1`, which outcome is on record?
Its outcome is “inactive”.

With `CCCCC1C(=O)N(c2ccccc2)N(c2ccc(O)cc2)C1=O` (stereo not given) as the compound, how does the outcome read?
Its outcome is “inactive”.

Which outcome does the source give for `COc1cc2[nH]c(=O)[nH]c(=O)c2cc1OC` here?
Its outcome is “inactive”.

With `CCOc1cc(N)c(Cl)cc1C(=O)NCC1CN(Cc2ccc(F)cc2)CCO1` (stereo not given) as the compound, how does the outcome read?
The outcome was “inactive”.

Which outcome does the source give for `CC1(C)O[C@@H]2C[C@H]3[C@@H]4CCC5=CC(=O)C=C[C@]5(C)[C@H]4[C@@H](O)C[C@]3(C)[C@]2(C(=O)CO)O1` here?
Its outcome is “inactive”.

With `CN(C)CCOC1=Cc2ccccc2Sc2ccc(Cl)cc21` as the compound, how does the outcome read?
The outcome was “inactive”.

For `CCCCCCCCCCCC(=O)[O][Sn]([CH2]CCC)([CH2]CCC)[O]C(=O)CCCCCCCCCCC`, which outcome is on record?
Its outcome is “inactive”.

With `CCCCCCCCCCCCCCC[C@H](O)[C@@H](N)CO` as the compound, how does the outcome read?
Its outcome is “inactive”.

With `Nc1nc(Cl)nc2c1ncn2[C@@H]1O[C@H](CO)[C@@H](O)[C@@H]1F` as the compound, how does the outcome read?
Its outcome is “inactive”.

For `CC(=O)[C@H]1CC[C@H]2[C@@H]3C=CC4=CC(=O)CC[C@@]4(C)[C@@H]3CC[C@]12C`, which outcome is on record?
Its outcome is “inactive”.

Which outcome does the source give for `Cc1nc2ccccn2c(=O)c1CCN1CCC(C(=O)c2ccc(F)cc2)CC1` here?
The outcome was “inactive”.

Which outcome does the source give for `CO[C@@]12[C@H](COC(N)=O)C3=C(C(=O)C(C)=C(N)C3=O)N1C[C@@H]1N[C@@H]12` here?
The outcome was “inactive”.

For `COc1cc2ncnc(Nc3ccc(F)c(Cl)c3)c2cc1OCCCN1CCOCC1`, which outcome is on record?
Its outcome is “inactive”.

Which outcome does the source give for `CCc1nn(CCCN2CCN(c3cccc(Cl)c3)CC2)c(=O)n1CCOc1ccccc1` here?
Its outcome is “inactive”.
